Data published in PubChem BioAssay (Tox21).
Values joined by “and” are separate entries in the source; they are usually repeats but may differ in a detail not shown here. Equal entries are not always repeated. Records with an inconclusive call do not appear. Some structures have more than one record in an assay (separate samples or runs), and their calls can disagree. Active and inactive are the calls of the source. Unless noted, the call rests on the fitted dose curve.

Columns and labels:
[1] = Nuclear factor erythroid 2-related factor 2/antioxidant responsive element (Nrf2/ARE) small molecule agonists: qHTS cell viability counter screen in human keratinocytes (AID 1919968; active means well fitted curve in the direction sought with a large enough effect in the repeat runs; an effect the other way counts as inactive or inconclusive; further: nearly all actives have a fitted effect of over 55% in size; further: potency means the concentration at half of the fitted maximal effect)
Procedure, shortened: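 Seed 1,500 KeratinoSens cells per well, then incubate 5 h at 37 C/5% CO2. Add compounds in DMSO and incubate 23 h. Add CellTiter-Fluor, wait 1 h and read fluorescence.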

[2] = Nuclear factor erythroid 2-related factor 2/antioxidant responsive element (Nrf2/ARE) small molecule agonists: luciferase reporter gene qHTS assay in human keratinocytes (AID 1919969); further: nearly all actives have a fitted effect of over 35% in size; further: potency means the concentration at half of the fitted maximal effect
[3] = molecular target: Gonadotropin-releasing hormone receptor (Homo sapiens) (UniProt P30968); experiment: Human gonadotropin-releasing hormone receptor (GnRHR) small molecule agonists, calcium flux assay in GnRHR-HEK293 cells (AID 1920063); further: nearly all actives have a fitted effect of over 35% in size
Procedure, shortened: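 Cells: HEK293 stably expressing human GnRHR. Steps: overnight (18 h) culture, 1 h calcium dye loading at 37 C, compound addition, kinetic fluorescence read at 480/540 nm. Each compound tested at 15 concentrations in triplicate.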

[4] = molecular target: KiSS-1 receptor (Homo sapiens) (UniProt Q969F8); experiment: Human kisspeptin (KISS1R) small molecule agonists, calcium flux assay in KISS1R-HEK293 cells (AID 1920064; active means well fitted curve in the direction sought with a large enough effect in the repeat runs; an effect the other way counts as inactive or inconclusive)
Procedure, shortened: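 Cells plated and incubated 18 h; dye added, 1 h at 37 C; compounds in DMSO pinned in; signal read at 480/540 nm every second for 3 min. Each compound tested at 15 concentrations in triplicate.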

[5] = G protein-coupled receptor (GPCR) small molecule agonists, calcium flux assay: HEK293 wild type cell line counter screen (AID 1920065)
Procedure, shortened: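 Counter-screen of the Tox21 10K library for non-specific calcium release: dye-loaded cells received compounds in DMSO and were monitored by kinetic fluorescence (480/540 nm, 3 min). Fifteen concentrations, run in triplicate.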

[6] = p53 small molecule agonists, cell-based qHTS assay with human liver microsomes (AID 1963577);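 further: p53 response element beta-lactamase reporter cells with liver microsomes plus NADPH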
Procedure, shortened: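 In this qHTS, p53 response-element beta-lactamase cells receive test compound together with a microsome/NADPH activating system (0.5 mg/mL final each) and are incubated 16 h at 37 C before LiveBLAzer fluorescence detection.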

[7] = p53 small molecule agonists, cell-based qHTS assay with rat liver microsomes (AID 1963578)
Procedure, shortened: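 Agonist mode in p53RE-bla reporter cells, with compounds co-incubated 16 h at 37 C alongside 0.5 mg/mL rat liver microsomes and 0.5 mg/mL NADPH (final), followed by a 2 h LiveBLAzer detection step.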

[8] = p53 small molecule agonists, cell-based qHTS assay with human liver microsomes: qHTS cell viability counter screen (AID 1963579); further: nearly all actives have a fitted effect of over 45% in size; further: potency means the concentration at half of the fitted maximal effect
Procedure, shortened: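 Metabolically activated exposure: compounds, human liver microsomes and NADPH (0.5 mg/mL final apiece) were added to p53RE-bla cells seeded 5 h earlier, left 16 h at 37 C, and then assessed for viability by CellTiter-Glo luminescence.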

[9] = p53 small molecule agonists, cell-based qHTS assay with rat liver microsomes: qHTS cell viability counter screen (AID 1963580); further: nearly all actives have a fitted effect of over 45% in size; further: potency means the concentration at half of the fitted maximal effect
Procedure, shortened: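 p53RE-bla HCT-116 cells (4,000/well) rested 5 h at 37 C, then given Tox21 compounds in DMSO with rat liver microsomes (0.5 mg/mL final) plus NADPH (0.5 mg/mL final) for 16 h at 37 C. Viability read by CellTiter-Glo luminescence after 30 min at room temperature.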

[10] = p53 small molecule agonists, cell-based qHTS assay (AID 1963582; active means well fitted activation curve with a large enough effect in the signal ratio in the repeat runs, not every such curve was filed as active; the % refers to the signal ratio)
Procedure, shortened: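 Quantitative HTS in p53RE-bla cells: after a 5 h settling period, compounds delivered in DMSO were left on cells for 16 h at 37 C, and reporter induction was measured as fluorescence following 2 h substrate loading.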

[11] = molecular target: 5-hydroxytryptamine receptor 2A (Homo sapiens) (UniProt P28223); experiment: 5-hydroxytryptamine receptor 2A (HTR2A) small molecule agonists, cell-based qHTS assay (AID 1963587); further: nearly all actives have a fitted effect of over 30% in size; further: potency means the concentration at half of the fitted maximal effect
Procedure, shortened: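 HTR2A-CHO cells, plated 18 h at 37 C/5% CO2, dye-loaded 1 h at 37 C; compounds in DMSO added by pin tool (agonist mode). Intracellular calcium flux read as kinetic fluorescence on FDSS over 2 min at 1 s intervals.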

[12] = molecular target: Muscarinic acetylcholine receptor M1 (Homo sapiens) (UniProt P11229); experiment: Cholinergic receptor muscarinic 1 (CHRM1) small molecule antagonists, cell-based qHTS assay (AID 1963588); further: nearly all actives have a fitted effect of over 40% in size
Procedure, shortened: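 CHRM1-CHO calcium-flux assay, antagonist mode. Cells were seeded 18 h, dye-loaded 1 h at 37 C and given compound for 5 min at RT, then acetylcholine was added at 50nM. FDSS fluorescence was read 3 min; 15 concentrations, three runs.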

[13] = molecular target: Muscarinic acetylcholine receptor M1 (Homo sapiens) (UniProt P11229); experiment: Cholinergic receptor muscarinic 1 (CHRM1) small molecule agonists, cell-based qHTS assay (AID 1963589); further: nearly all actives have a fitted effect of over 35% in size
Procedure, shortened: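 Agonist-mode qHTS in CHO cells stably carrying human muscarinic M1. Intracellular calcium is tracked by fluorescence every second after compound transfer; each compound runs at 15 concentrations in three independent runs.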

[14] = cAMP Responsive Elements (CRE) small molecule agonists, cell-based qHTS assay (AID 1963590)
Procedure, shortened: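 Agonist mode qHTS in CRE-bla HEK 293T cells: compounds dosed from DMSO for 3 h at 37 C/5% CO2, followed by LiveBLAzer B/G FRET substrate for 2 h at room temperature.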

[15] = molecular target: Beta-2 adrenergic receptor (Homo sapiens) (UniProt P07550); experiment: Adrenergic beta2 receptor (ADRB2) small molecule antagonists, cell-based qHTS assay (AID 1963592); further: series mostly up to about 92 µM; nearly all actives have a fitted effect of over 50% in size
Procedure, shortened: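 Cells (CHO, stable ADRB2 overexpression) incubated 18-20hr at 37C; compounds added from DMSO; agonist mix (1nM isoproterenol, 100uM IBMX, 25uM Ro-20-1724) added; 0.5hr RT; d2-cAMP and anti-cAMP-cryptate added; 1hr RT; 665/615 nm read.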

[16] = molecular target: Beta-2 adrenergic receptor (Homo sapiens) (UniProt P07550); experiment: Adrenergic beta2 receptor (ADRB2) small molecule agonists, cell-based qHTS assay (AID 1963593);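 further: CHO cells stably overexpressing human ADRB2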
Procedure, shortened: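 CHO cells stably over-expressing ADRB2 were plated overnight at 37C, then dosed with compounds plus a stimulation mix containing 100uM IBMX and 25uM Ro-20-1724 for 0.5hr at room temperature. cAMP was measured by HTRF competition, 1hr.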

[17] = molecular target: D(2) dopamine receptor (Homo sapiens) (UniProt P14416); experiment: Dopamine D2 receptor (DRD2) small molecule agonists, cell-based qHTS assay (AID 1963594); further: nearly all actives have a fitted effect of over 35% in size
Procedure, shortened: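 HEK293 cells stably expressing DRD2 were cultured 24 h at 37 C, then given Ro20-1724 (0.1 mM final) and compounds for 10 min at room temperature. NKH477 (200nM) was then added for 30 min. cAMP was read by HTRF.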

[18] = molecular target: D(2) dopamine receptor (Homo sapiens) (UniProt P14416); experiment: Dopamine D2 receptor (DRD2) small molecule antagonists, cell-based qHTS assay (AID 1963595; active means well fitted inhibition curve with a large enough effect in the signal ratio in the repeat runs, with a control signal flat; the % refers to the signal ratio)
Procedure, shortened: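 HEK293 cells stably expressing DRD2, preincubated with 0.1 mM Ro20-1724 and compounds 10 min, were stimulated with 200 nM NKH477 plus 12 nM quinpirole for 30 min at room temperature; cAMP measured by HTRF (665/620 nm).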

[19] = cAMP Responsive Elements (CRE) small molecule antagonists, cell-based qHTS assay (AID 1963591; active means well fitted inhibition curve with a large enough effect in the signal ratio in the repeat runs, not every such curve was filed as active; the % refers to the signal ratio)
Procedure, shortened: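 Antagonist mode: test compounds are co-incubated with the adenylyl cyclase activator NKH477 (0.25 uM final) on CRE-bla HEK293T cells for 3 h at 37 °C, followed by LiveBLAzer substrate loading.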

[20] = p53 small molecule agonists, cell-based qHTS assay: qHTS cell viability counter screen (AID 1963581); further: nearly all actives have a fitted effect of over 45% in size
Procedure, shortened: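 Cells: HCT-116 with p53 response element-driven beta-lactamase. Treatment: 16 h, 37 C, compounds in DMSO. Read: CellTiter-Glo luminescence after 30 min RT.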

Measured: Potency

D(2) dopamine receptor (Homo sapiens), sequence (P14416 whole entry, looked up): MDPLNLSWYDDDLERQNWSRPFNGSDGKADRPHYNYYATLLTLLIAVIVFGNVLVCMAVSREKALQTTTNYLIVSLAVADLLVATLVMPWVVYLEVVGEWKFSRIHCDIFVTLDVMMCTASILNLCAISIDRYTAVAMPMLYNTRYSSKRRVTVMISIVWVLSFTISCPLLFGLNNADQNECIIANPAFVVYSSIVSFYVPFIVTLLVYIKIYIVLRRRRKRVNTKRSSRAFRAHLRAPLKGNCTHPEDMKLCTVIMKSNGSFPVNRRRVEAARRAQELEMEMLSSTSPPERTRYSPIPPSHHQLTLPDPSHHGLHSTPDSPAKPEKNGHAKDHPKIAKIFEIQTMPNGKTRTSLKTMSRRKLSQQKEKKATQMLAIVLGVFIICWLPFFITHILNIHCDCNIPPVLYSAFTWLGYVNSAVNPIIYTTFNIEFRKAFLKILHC
5-hydroxytryptamine receptor 2A (Homo sapiens), sequence (P28223 whole entry, looked up): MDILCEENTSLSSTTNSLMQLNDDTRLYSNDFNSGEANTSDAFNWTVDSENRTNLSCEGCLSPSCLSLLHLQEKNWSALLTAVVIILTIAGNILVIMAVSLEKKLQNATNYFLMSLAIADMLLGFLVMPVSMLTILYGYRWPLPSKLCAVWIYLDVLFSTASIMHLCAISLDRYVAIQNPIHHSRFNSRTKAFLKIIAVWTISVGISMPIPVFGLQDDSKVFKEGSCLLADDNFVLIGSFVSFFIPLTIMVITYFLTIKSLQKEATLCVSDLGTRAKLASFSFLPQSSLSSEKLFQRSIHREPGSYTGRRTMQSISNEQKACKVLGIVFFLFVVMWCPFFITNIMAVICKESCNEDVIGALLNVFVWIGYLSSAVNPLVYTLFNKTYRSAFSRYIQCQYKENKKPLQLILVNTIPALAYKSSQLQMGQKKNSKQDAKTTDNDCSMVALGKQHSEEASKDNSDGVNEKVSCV
Muscarinic acetylcholine receptor M1 (Homo sapiens), sequence (P11229 whole entry, looked up): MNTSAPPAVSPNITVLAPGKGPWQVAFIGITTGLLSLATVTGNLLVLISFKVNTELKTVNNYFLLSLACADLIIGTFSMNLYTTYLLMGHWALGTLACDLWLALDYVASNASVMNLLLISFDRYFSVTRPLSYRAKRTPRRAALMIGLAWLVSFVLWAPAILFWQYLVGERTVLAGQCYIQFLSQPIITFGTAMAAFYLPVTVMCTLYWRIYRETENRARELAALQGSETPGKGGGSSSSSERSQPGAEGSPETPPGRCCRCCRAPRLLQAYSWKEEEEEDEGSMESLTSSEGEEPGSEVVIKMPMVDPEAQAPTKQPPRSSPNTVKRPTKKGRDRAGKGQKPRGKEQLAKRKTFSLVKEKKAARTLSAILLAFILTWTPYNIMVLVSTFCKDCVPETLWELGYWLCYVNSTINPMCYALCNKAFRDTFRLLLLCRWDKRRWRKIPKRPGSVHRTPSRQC
KiSS-1 receptor (Homo sapiens), sequence (Q969F8 whole entry, looked up): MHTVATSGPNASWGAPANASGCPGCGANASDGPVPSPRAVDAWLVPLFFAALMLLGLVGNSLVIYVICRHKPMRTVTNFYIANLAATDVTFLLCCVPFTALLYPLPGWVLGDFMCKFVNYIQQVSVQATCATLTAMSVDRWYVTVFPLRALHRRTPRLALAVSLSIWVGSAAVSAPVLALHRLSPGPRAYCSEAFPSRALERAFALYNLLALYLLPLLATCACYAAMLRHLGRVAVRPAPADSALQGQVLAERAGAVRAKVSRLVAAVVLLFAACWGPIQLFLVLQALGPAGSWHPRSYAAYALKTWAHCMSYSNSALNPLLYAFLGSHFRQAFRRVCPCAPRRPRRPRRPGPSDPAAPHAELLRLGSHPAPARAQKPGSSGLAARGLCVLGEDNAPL
Gonadotropin-releasing hormone receptor (Homo sapiens), sequence (P30968 whole entry, looked up): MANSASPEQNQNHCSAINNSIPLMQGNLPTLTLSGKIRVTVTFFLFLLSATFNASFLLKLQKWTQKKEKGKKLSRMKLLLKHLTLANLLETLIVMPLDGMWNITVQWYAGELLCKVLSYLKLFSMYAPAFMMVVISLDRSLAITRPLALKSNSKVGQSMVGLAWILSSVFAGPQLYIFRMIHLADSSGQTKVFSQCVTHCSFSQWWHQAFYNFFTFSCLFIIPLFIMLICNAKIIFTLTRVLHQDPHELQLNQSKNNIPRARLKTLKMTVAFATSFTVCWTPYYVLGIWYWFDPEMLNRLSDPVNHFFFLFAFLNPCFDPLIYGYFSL
Beta-2 adrenergic receptor (Homo sapiens), sequence (P07550 whole entry, looked up): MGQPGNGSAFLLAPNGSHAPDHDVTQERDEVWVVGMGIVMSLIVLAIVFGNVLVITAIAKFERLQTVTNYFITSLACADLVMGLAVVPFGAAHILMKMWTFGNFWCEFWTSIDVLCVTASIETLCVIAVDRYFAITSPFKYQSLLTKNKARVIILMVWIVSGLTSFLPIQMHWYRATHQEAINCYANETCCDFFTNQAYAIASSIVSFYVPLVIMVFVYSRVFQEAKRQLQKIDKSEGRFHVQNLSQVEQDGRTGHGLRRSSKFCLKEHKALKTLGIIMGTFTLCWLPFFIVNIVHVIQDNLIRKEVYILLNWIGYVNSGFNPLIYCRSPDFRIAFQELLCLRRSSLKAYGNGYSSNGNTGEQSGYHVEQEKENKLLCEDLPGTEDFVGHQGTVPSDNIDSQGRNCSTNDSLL

CC1=C(/C=C/C(C)=C/C=C/C(C)=C/C(=O)Nc2ccc(O)cc2)C(C)(C)CCC1
41.8 µM (active) and inactive: [8]
active: [1] 49.8 µM and 13.3 µM | [2] 2.22 µM and 2.11 µM
inactive: [3] | [4] | [5] | [6] | [7] | [9] | [10] | [11] | [12] | [13] | [14] | [15] | [16] | [17] | [18]

CCCCCC1C(=O)CCC1CC(=O)OC (stereo not drawn)
inactive: [1] | [2] | [3] | [4] | [5] | [6] | [7] | [8] | [9] | [10] | [11] | [12] | [13] | [14] | [19] | [15] | [16] | [17] | [18]

C#C[C@]1(O)CC[C@H]2[C@@H]3CCc4cc(OC)ccc4[C@H]3CC[C@@]21C
inactive: [1] | [3] | [4] | [5] | [6] | [7] | [8] | [9] | [10] | [14] | [19] | [15] | [17]
active: [2] 54.5 µM and 26.6 µM

CCCCCCCCCCCCOC(=O)c1cc(O)c(O)c(O)c1
active: [1] 30.5 µM and 27.3 µM | [8] 45.8 µM | [9] 40.6 µM
10.9 µM (active) and inactive: [11]
inactive: [2] | [3] | [4] | [5] | [6] | [7] | [12] | [13] | [14] | [15] | [16] | [17]

C[C@]12C=CC(=O)C=C1CC[C@@H]1[C@@H]2C(=O)C[C@@]2(C)[C@H]1CC[C@]2(O)C(=O)CO
inactive: [1] | [2] | [3] | [4] | [5] | [6] | [7] | [8] | [9] | [14] | [19] | [15] | [16] | [17] | [18]

Brc1nc2ccccc2s1
inactive: [1] | [2] | [3] | [4] | [5] | [6] | [7] | [8] | [20] | [10] | [11] | [12] | [13] | [19] | [15] | [16] | [17] | [18]

O=C(O)CC(C(=O)O)C(CC(=O)O)C(=O)O (stereo not drawn)
inactive: [1] | [2] | [3] | [4] | [5] | [6] | [7] | [8] | [9] | [10] | [11] | [12] | [13] | [14] | [19] | [15] | [17] | [18]

C=CC[N+](C)(C)CC=C
inactive: [1] | [2] | [3] | [4] | [5] | [6] | [7] | [8] | [20] | [10] | [11] | [12] | [14] | [19] | [15] | [16] | [17] | [18]

O=C(OCCOCCOC(=O)c1ccccc1)c1ccccc1
inactive: [1] | [2] | [3] | [4] | [5] | [6] | [7] | [8] | [9] | [10] | [11] | [13] | [14] | [19] | [15] | [17]

OCCCc1ccccc1
inactive: [1] | [2] | [3] | [4] | [5] | [6] | [7] | [8] | [20] | [10] | [11] | [12] | [13] | [14] | [19] | [15] | [16] | [17] | [18]

OC[C@]1(O)OC[C@@H](O)[C@H](O)[C@@H]1O
inactive: [1] | [2] | [3] | [4] | [5] | [6] | [7] | [8] | [20] | [11] | [12] | [13] | [14] | [19] | [15] | [16] | [17] | [18]

CC(=O)c1ccccc1
inactive: [1] | [2] | [3] | [4] | [5] | [6] | [7] | [8] | [9] | [10] | [11] | [12] | [13] | [14] | [19] | [15] | [17] | [18]

CC1=CC(C)(C)Nc2ccccc21
inactive: [1] | [2] | [3] | [4] | [5] | [6] | [7] | [8] | [20] | [10] | [11] | [12] | [13] | [14] | [19] | [15] | [16] | [17] | [18]

C[C@H]1C[C@H]2[C@@H]3CCC4=CC(=O)C=C[C@]4(C)[C@@]3(F)[C@@H](O)C[C@]2(C)[C@@]1(O)C(=O)CO
inactive and 793 nM (active): [8]
inactive: [1] | [2] | [3] | [4] | [5] | [6] | [7] | [9] | [10] | [14] | [15] | [16] | [17] | [18]

OCCOCCOCCO
inactive: [1] | [2] | [3] | [4] | [5] | [6] | [7] | [8] | [9] | [10] | [12] | [13] | [14] | [15] | [16] | [17] | [18]
